A selection: hits, their analogues and other compounds. The true share with any hit is near 5.7%.
ssDAF-12 act = activators of S. stercoralis DAF-12 nuclear receptor | HEK293 ssDAF-12/GRIP1 lit1-tk-luc reporter, luminescence; % of 3 µM dafachronic acid response | activation, % at 6.8 µM | hit rate 1% among 370,000 | AID 652126;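 active means activation above the mean over all tested compounds plus 3 SD, cut at about 0.9% in these data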
DAX1 inh-1 = inhibitors of human orphan nuclear receptor DAX1 (NR0B1); P51843; HEK293 Gal4-DAX1 luciferase reporter, luminescence; inhibition, % at 6.75 µM; hit rate 0.99% among 340,000; AID 504766;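 active means inhibition above the mean over all tested compounds plus 3 SD, cut at about 4.2% in these data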;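 further: inhibition shows as a rise in luminescence from relieved DAX1 repression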
Target sequence (P51843 207-470 limits assumed): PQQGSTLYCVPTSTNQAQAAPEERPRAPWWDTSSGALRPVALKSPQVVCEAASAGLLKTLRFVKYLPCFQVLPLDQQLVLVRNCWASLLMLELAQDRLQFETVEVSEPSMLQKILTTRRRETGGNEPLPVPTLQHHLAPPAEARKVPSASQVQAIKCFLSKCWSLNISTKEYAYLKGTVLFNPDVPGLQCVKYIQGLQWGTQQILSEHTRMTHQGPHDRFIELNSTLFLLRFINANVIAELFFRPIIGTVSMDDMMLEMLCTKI
AHR act = activates the human aryl hydrocarbon receptor | AHR-responsive luciferase reporter cells, luminescence | AID 2796 | activation, % at 5 µM | hit rate 2.5% among 320,000; in the data active means activation above about 47%
hgDAF12 agonist = agonists of H. glycines DAF-12 nuclear receptor. activation, % at 6.8 µM. hit rate 1.8% among 370,000. HEK293 GAL4-hgDAF12 UAS-luciferase reporter, agonist luminescence; normalized to butyrate control;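 active means activation above a cutoff set at the mean of all screened compounds plus 3 SD, cut at about 10% in these data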
hcDAF12 agonist = H. contortus DAF-12 activation, primary screen; HEK293 hcDAF-12 lit1-tk-luc reporter, luminescence; 0% DMSO, 100% Δ7-dafachronic acid; activation, % at 6.8 µM; hit rate 1.4% among 370,000; AID 652067;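 active means activation above the mean of all tested compounds plus 3 SD, cut at about 5.5% in these data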
DAX1 inh-2 = inhibitors of DAX1 repression of SF-1 activated StAR promoter; hit rate 1.1% among 370,000; AID 652010; HEK293T StAR-luciferase reporter, SF-1/DAX-1 repression relief; inhibition, % at 6.8 µM;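 active means inhibition above the mean over all tested compounds plus 3 SD, cut at about 3.6% in these data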;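 further: higher inhibition means more luminescence from relief of DAX-1 repression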
Large screens that a line does not name were inactive.

O=C(Nc1ccc(C(F)(F)F)cc1)c1ccccc1	AHR act 53
COc1ccccc1OCc1ccc(C(=O)Nc2ccc(Cl)cn2)o1	none
Cc1cc(N2CCOCC2)nc2ccccc12	none
COc1ccc(N2C(=O)c3n[nH]c(C)c3C2c2ccc(F)cc2)cc1 (configuration not stated)	none (no result: DAX1 inh-1, AHR act)
COc1ccc(NC(=O)C(CC(=O)O)Cc2ccc(Cl)cc2)cc1 (configuration not stated)	none
Cc1cc(C)c(C)c(OCCN2CC(C)OC(C)C2)c1 (configuration not stated)	none
CC(=O)c1ccc(Nc2ccc(-c3ccccc3C)nn2)cc1	hgDAF12 agonist 11
Cc1cc(NC(=O)Nc2ccc3c(ccn3C)c2)sn1	hgDAF12 agonist 11
N#Cc1nc(-c2ccc(OCc3ccc(Cl)cc3)cc2)oc1NCCCn1ccnc1	none
O=C(Nc1cccc(Cl)c1)c1ccc(S(=O)(=O)NCC2CCCO2)cc1 (configuration not stated)	none
CC(/C=N/NC(=O)Cn1cnc2ccccc21)=C\c1ccccc1	ssDAF-12 act 8.4
CCc1cccc(CC)c1NC(=O)CN1CCN(S(=O)(=O)c2ccccc2)CC1	none
O=C(Nc1nccs1)c1ccc(Br)o1	AHR act 57, hcDAF12 agonist 5.8
COc1ccc(C(=O)CSC2=C(C#N)C3(CCCCC3)C(C#N)=C(N)N2)cc1	AHR act 52
COc1ccc(CN2C(=O)N3Cc4ccccc4C3CS2(=O)=O)cc1 (configuration not stated)	none (no result: DAX1 inh-1, AHR act)
CC(=O)c1ccc(NC(=O)Nc2ccc3c(c2)nc(C)n3C)cc1	DAX1 inh-2 4.0
CC(=O)Nc1ccc(C2=NN(Cc3nnc(-c4ccccc4)o3)C(=O)SC2)cc1	AHR act 76
O=C(Cn1cc(C(=O)C(=O)N2CCOCC2)c2ccccc21)Nc1cccc(C(F)(F)F)c1	none (no result: AHR act)
Cc1occc1-c1nc(-c2ccccn2)no1	hgDAF12 agonist 11.3, hcDAF12 agonist 6.0
COc1ccc([N+](=O)[O-])cc1NCc1cccnc1	none
CC(=O)C1=C(C)NC(=S)NC1c1ccccc1 (configuration not stated)	none (no result: DAX1 inh-1, AHR act)
CCC1COC(c2cccn2Cc2ccccc2Cl)=N1 (configuration not stated)	DAX1 inh-1 5.9
CCOC(=O)c1sc(-c2ccc(Br)cc2)cc1N	hgDAF12 agonist 11
O=C1NC(N2CCOCC2)=N/C1=C/c1ccc2c(c1)OCO2	AHR act 54.0
COc1ccccc1-c1cc(-c2ccc(O)cc2)nc(N)c1C#N	AHR act 62
CC1=NN(c2nc(-c3ccc(C)cc3)cs2)C(=O)C1N=Nc1ccc2ccccc2c1 (configuration not stated)	hcDAF12 agonist 5.7
Cn1ccnc1Sc1ccc(C(N)=O)cc1[N+](=O)[O-]	none
O=C(CN1CCN(c2ccc([N+](=O)[O-])cc2)CC1)Nc1nccs1	none
COCCN1CCc2c(C)nc3c(-c4ccc(OC)c(OC)c4)cnn3c21	AHR act 49
O=C(NNC(=S)NC(=O)c1ccccc1)c1ccc(O)cc1	none
O=c1oc2ccc(Cl)cc2nc1/C=C(\O)c1cccs1	hcDAF12 agonist 5.6
Cc1c(C)c2ccc(OCC(=O)Nc3cccnc3)c(C)c2oc1=O	DAX1 inh-2 3.7
CC(=O)Nc1ccc(C2=NN(CC#N)C(=O)SC2)cc1	none
Cc1cc(C)nc(N/N=C/c2sccc2C)n1	none
CC1CC(Nc2ccccc2N)=CC(=O)O1 (configuration not stated)	hcDAF12 agonist 5.8
Cc1ncc([N+](=O)[O-])n1CC(=O)Nc1ccccc1	none
COc1ccc(C(=O)Nc2nc3ccccc3s2)cc1	none
Oc1ccc(-c2csc(-c3cccnc3)n2)cc1O	hgDAF12 agonist 13
S=C(c1ccc(-c2ccccc2Cl)o1)N1CCOCC1	none (no result: ssDAF-12 act, hgDAF12 agonist, hcDAF12 agonist, DAX1 inh-2)
Fc1ccc(CSc2ccc(-c3ccc4c(c3)OCO4)nn2)cc1	none
COc1ccc(-c2nn(-c3ccccc3)cc2/C=N/Nc2ccc3ccccc3n2)cc1OC	AHR act 49
Cc1nc2sc(C(c3ccco3)N3CCN(c4ccccc4F)CC3)c(O)n2n1 (configuration not stated)	none
CSc1nnc2c3cc(F)ccc3n(C)c2n1	ssDAF-12 act 1.0
Cn1c(NNC(=O)CCC2CCCCC2)cc(=O)n(C)c1=O	none
CC(=O)N1C[C@H]2CON(C)[C@H]2C[C@H]1c1cccc(-c2ccccc2C)c1	none (no result: AHR act)
COc1cccc(C(=O)N2CCC2(C)C(=O)NC(C)C)c1 (configuration not stated)	none (no result: DAX1 inh-1, AHR act)
CN=c1sc2ccccc2n1CC(O)COCc1ccco1 (configuration not stated)	none
O=C(O)C1CCC(Cn2c(SCc3cc(=O)n4ccccc4n3)nc3ccsc3c2=O)CC1 (configuration not stated)	DAX1 inh-1 5.0
O=C(C[n+]1ccccc1)N/N=C/c1cc(Br)ccc1O	none
Cc1ccccc1NC(=O)[C@@H]1CCCN1S(=O)(=O)c1cccc2cccnc12	none (no result: DAX1 inh-1, AHR act, DAX1 inh-2)
Cc1nc2sc3c(c2c(=O)o1)CCCC3	ssDAF-12 act 1.0
CCOC(=O)Cc1csc(NC(=S)NC(=O)c2ccccc2)n1	none
O=C(CCCC(=O)N(c1ccc(F)cc1)C(C(=O)NC1CCCC1)c1ccc(O)cc1)Nc1ccccn1 (configuration not stated)	none
COc1ccc(Nc2cc(C(=O)N3CCc4ccccc4C3)c3ccccc3n2)c(OC)c1	AHR act 55.4
CC(=O)C(C)Oc1ccc2c3c(c(=O)oc2c1)CCCCC3 (configuration not stated)	hgDAF12 agonist 11
CC(C)(C)c1ccc(NNC(=O)C2CCC2)cc1	AHR act 73
COc1ccc(C(=O)OCC(=O)c2c[nH]c3ccccc23)c(OC)c1	ssDAF-12 act 1.7
CC(C)c1nc2sc3c(c2c(=O)o1)CCCC3	none
CCN(CC)S(=O)(=O)c1cc(NC(=O)c2cccc(N3C(=O)CCC3=O)c2)ccc1Cl	none
